Data on 35 compounds can be found in PubChem BioAssay (Tox21).

Each structure is given as a SMILES string. A number with no mark means an inactive call. Results filed as inconclusive are left out. Entries that show only a call come without a potency. Activity calls are given as the source filed them. Unless noted, calls follow the shape of the dose curve; as a rule, active = well fitted inhibition curve with a large enough effect in the repeat runs (not every such curve was filed as active); inconclusive = weak or mixed curves; inactive = flat fitted curve, though single readings scatter.

Chain of Thyrotropin-releasing hormone receptor (Homo sapiens) (P34981 whole entry, looked up): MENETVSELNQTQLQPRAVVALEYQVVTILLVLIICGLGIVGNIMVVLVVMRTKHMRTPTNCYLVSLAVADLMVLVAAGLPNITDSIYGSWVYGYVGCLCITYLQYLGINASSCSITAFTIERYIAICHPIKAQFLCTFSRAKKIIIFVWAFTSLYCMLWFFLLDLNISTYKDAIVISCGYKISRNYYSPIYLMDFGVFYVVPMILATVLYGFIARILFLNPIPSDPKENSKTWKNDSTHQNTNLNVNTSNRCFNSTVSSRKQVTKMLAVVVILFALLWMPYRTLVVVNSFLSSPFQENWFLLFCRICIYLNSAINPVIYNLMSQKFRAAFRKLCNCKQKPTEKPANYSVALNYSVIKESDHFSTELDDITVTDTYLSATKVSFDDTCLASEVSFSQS

Test system in the first test: not listed separately
The experiment in a line: qHTS assay to identify small molecule agonists of the TGF-beta/Smad signaling pathway - cell viability counter screen (AID 1346829; active = well fitted cell-killing curve with a large enough effect in the repeat runs; also: top concentration of the series differs between compounds; nearly all actives have a fitted effect of over 45% in size). The settings on record: SBE-bla HEK293T viability, CellTiter-Glo luminescence, 5 h; series mostly up to 76.8 µM; activity change, negative = cytotoxicity: at the top concentration. Summed up: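 Tox21 qHTS format: SBE-bla HEK 293T cells treated with DMSO-dissolved compounds for 5 hr; CellTiter-Glo luminescence after 30 min at room temperature.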
(In general: qHTS replaces the single test concentration by a dilution series.)
`Cl`: the Potency entry is “inactive”.

On to `CC(C)(O)C(=O)Nc1ccc([N+](=O)[O-])c(C(F)(F)F)c1`, for which the Potency result was “inactive”.

For the compound `C[C@]12CCC(=O)C=C1CC[C@@H]1[C@@H]2CC[C@@]2(C)[C@H]1CC[C@]2(C)O`, the Potency result is “inactive”.

Regarding `NN=C(N)N`, the Potency result was “inactive”.

For the compound `CCOP(=S)(OCC)SCSC(C)(C)C`, the Potency entry is “inactive”.

Take `O=P(OCCCl)(OCCCl)OCCCl`: the Potency entry is “inactive”.

In the case of `CC1=C(C(=O)Nc2ccccc2)SCCO1`, the Potency entry was “inactive”.

For `O=NN1CCOCC1`, the Potency entry was “inactive”.

Take `CNC(=S)S`: the Potency result is “inactive”.

Take `CC(C)Nc1ccc(Nc2ccccc2)cc1`: the Potency entry is “inactive”.

With `C[N+](C)(C)C`, the Potency entry is “inactive”.

Take `CCCCOCC1CO1` (stereo unspecified): the “activity change, negative = cytotoxicity” value was 0.961%.

In the case of `CCCCC(C#N)(Cn1cncn1)c1ccc(Cl)cc1` (stereo unspecified), the Potency result was “inactive”.

Test system in another test: not listed separately
The experiment in a line: qHTS assay to identify small molecule agonists of the TGF-beta/Smad signaling pathway (AID 1346859; active = well fitted activation curve with a large enough effect in the signal ratio in the repeat runs, not every such curve was filed as active; the % refers to the signal ratio). The settings on record: SBE-bla HEK293T, TGF-beta/Smad beta-lactamase reporter, 5 h; series mostly up to 76.8 µM; activation: at the top concentration. Summed up:
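Reporter line: HEK 293T with stably integrated SBE-controlled beta-lactamase. Compound exposure lasts 5 hr at 37 C and 5% CO2; substrate loading follows for 2 hr at room temperature, with emission read at 460 and 530 nm.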
For the compound `ClCC(Cl)CCl`, the Potency entry was “inactive”.

As for `CC[n+]1c(-c2ccccc2)c2cc(N)ccc2c2ccc(N)cc21`, the Potency result was “inactive”.

As for `CCCCSP(=O)(SCCCC)SCCCC`, the Potency entry is “inactive”.

As for `C[N+](C)(C)CC(=O)[O-]`, the Potency entry was “inactive”.

For the compound `CCCCOCCOC(C)=O`, the Potency result is “inactive”.

For the compound `CC(C)(O)C#N`, the Potency result is “inactive”.

On to `CC1(C)Cc2cccc(O)c2O1`, for which the Potency result is “inactive”.

Regarding `NC(=O)CN1CCCC1=O`, the Potency result was “inactive”.

As for `Clc1cccc(C(Cl)(Cl)Cl)n1`, the Potency entry is “inactive”.

Take `Clc1cccc(Cl)c1`: the Potency entry is “inactive”.

Turning to `Clc1ccc(C(Cl)(Cl)Cl)cc1`, the Potency entry is “inactive”.

Regarding `CC1CC(=O)O1` (stereo unspecified), the Potency entry is “inactive”.

Consider `Nc1ccc2ccccc2c1`, for which the Potency entry was “inactive”.

With `CCOP(=O)(O)OCC` (tested in a mixture with another compound), the “activation” value is -2.38%.

`Cl`: the Potency entry is “inactive”.

Take `CC(C)(O)C(=O)Nc1ccc([N+](=O)[O-])c(C(F)(F)F)c1`: the “activation” value was -6.02% [at 35.3 µM].

`O=P(OCCCl)(OCCCl)OCCCl`: the Potency entry is “inactive”.

For the compound `CC1=C(C(=O)Nc2ccccc2)SCCO1`, the Potency entry is “inactive”.

With `O=NN1CCOCC1`, the Potency entry was “inactive”.

For the compound `CNC(=S)S`, the Potency result was “inactive”.

Regarding `CC(C)Nc1ccc(Nc2ccccc2)cc1`, the Potency entry was “inactive”.

On to `C[N+](C)(C)C`, for which the Potency result was “inactive”.

Consider `CCCCOCC1CO1` (stereo unspecified), for which the Potency entry is “inactive”.

For the compound `CCCCC(C#N)(Cn1cncn1)c1ccc(Cl)cc1` (stereo unspecified), the Potency result was “inactive”.

A further test has as its target Thyrotropin-releasing hormone receptor (Homo sapiens) (UniProt P34981). Description: qHTS assay to identify small molecule antagonists of the thyrotropin-releasing hormone receptor (TRHR) signaling pathway (AID 1346877). The settings on record: TRHR-HEK293, TRH-induced calcium fluorescence, antagonist mode; series mostly up to 51.3 µM; activity, negative = inhibition: at the top concentration. Summed up: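 TRHR-expressing HEK293 cells were seeded, cultured 18 h at 37 °C, then loaded with calcium dye for 2 h. Compounds were pre-incubated 5 min at room temperature before 1 nM TRH (final) was added, and kinetic fluorescence was recorded for 3 min.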
As for `ClCC(Cl)CCl`, the Potency entry was “inactive”.

As to `N#Cc1nn(-c2c(Cl)cc(C(F)(F)F)cc2Cl)c(N)c1S(=O)C(F)(F)F` (stereo unspecified), the Potency entry is “inactive”.

Regarding `CC[n+]1c(-c2ccccc2)c2cc(N)ccc2c2ccc(N)cc21`, the Potency entry was “inactive”.

On to `O=[N+]([O-])c1ccc(Cl)c([N+](=O)[O-])c1`, for which the Potency entry was “inactive”.

As for `CCCCSP(=O)(SCCCC)SCCCC`, the Potency result was “inactive”.

Consider `O=[N+]([O-])c1ccc(Nc2ccccc2)cc1`, for which the Potency result was “inactive”.

As to `CCCCOCCOC(C)=O`, the Potency entry was “inactive”.

On to `CC(C)(O)C#N`, for which the Potency entry was “inactive”.

Take `c1ccc(C2CO2)cc1` (stereo unspecified): the Potency result is “inactive”.

`O=C(O)CF`: the Potency entry was “inactive”.

On to `CC1(C)Cc2cccc(O)c2O1`, for which the Potency entry is “inactive”.

Regarding `NC(=O)CN1CCCC1=O`, the Potency result was “inactive”.

For the compound `Clc1cccc(Cl)c1`, the Potency result is “inactive”.

Turning to `COP(=S)(OC)SCn1nnc2ccccc2c1=O`, the Potency result is “inactive”.

On to `Clc1ccc(C(Cl)(Cl)Cl)cc1`, for which the Potency result was “inactive”.

`Nc1ccc2ccccc2c1`: the Potency entry was “inactive”.

For the compound `COP(=O)(NC(C)=O)SC` (stereo unspecified), the Potency result is “inactive”.

On to `CCC[CH2][Sn]([Cl])([Cl])[CH2]CCC`, for which the Potency entry is “inactive”.

`C[C@]12CCC(=O)C=C1CC[C@@H]1[C@@H]2CC[C@@]2(C)[C@H]1CC[C@]2(C)O`: the Potency entry is “inactive”.

As for `O=P(OCCCl)(OCCCl)OCCCl`, the Potency entry was “inactive”.

As to `CC1=C(C(=O)Nc2ccccc2)SCCO1`, the Potency result is “inactive”.

Turning to `O=NN1CCOCC1`, the Potency entry is “inactive”.

Consider `CNC(=S)S`, for which the Potency result is “inactive”.

For `CC(C)Nc1ccc(Nc2ccccc2)cc1`, the Potency result was “inactive”.

Consider `C[N+](C)(C)C`, for which the Potency result is “inactive”.

With `CCCCOCC1CO1` (stereo unspecified), the Potency result was “inactive”.

As to `CCCCC(C#N)(Cn1cncn1)c1ccc(Cl)cc1` (stereo unspecified), the Potency result was “inactive”.

Another test has the same target. The experiment in a line: qHTS assay to identify small molecule agonists of the thyrotropin-releasing hormone receptor (TRHR) signaling pathway (AID 1346891; calls by dose curve). The settings on record: TRHR-HEK293 calcium fluorescence, agonist mode; series mostly up to 57.6 µM; activation: at the top concentration. In outline:
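Cells: TRHR-Hek293, seeded and incubated 18 h. Dye loading: 2 h at 37 °C. Compound added from DMSO stock by pin tool. Read-out: kinetic calcium fluorescence over 3 min.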
Regarding `ClCC(Cl)CCl`, the outcome was inactive.

In the case of `N#Cc1nn(-c2c(Cl)cc(C(F)(F)F)cc2Cl)c(N)c1S(=O)C(F)(F)F` (stereo unspecified), the outcome was inactive.

As to `CC[n+]1c(-c2ccccc2)c2cc(N)ccc2c2ccc(N)cc21`, the outcome was inactive.

Take `O=[N+]([O-])c1ccc(Cl)c([N+](=O)[O-])c1`: the result was inactive.

In the case of `CCCCSP(=O)(SCCCC)SCCCC`, the result was inactive.

Consider `O=[N+]([O-])c1ccc(Nc2ccccc2)cc1`, for which the outcome was inactive.

With `CCCCOCCOC(C)=O`, the result was inactive.

On to `CC(C)(O)C#N`, for which the result was inactive.

As to `c1ccc(C2CO2)cc1` (stereo unspecified), the outcome was inactive.

As for `O=C(O)CF`, the result was inactive.

For the compound `CC1(C)Cc2cccc(O)c2O1`, the result was inactive.

In the case of `NC(=O)CN1CCCC1=O`, the outcome was inactive.

As for `Clc1cccc(Cl)c1`, the outcome was inactive.

For the compound `COP(=S)(OC)SCn1nnc2ccccc2c1=O`, the outcome was inactive.

With `Clc1ccc(C(Cl)(Cl)Cl)cc1`, the result was inactive.

For `Nc1ccc2ccccc2c1`, the outcome was inactive.

For `COP(=O)(NC(C)=O)SC` (stereo unspecified), the outcome was inactive.

Take `CCC[CH2][Sn]([Cl])([Cl])[CH2]CCC`: the result was inactive.

`C[C@]12CCC(=O)C=C1CC[C@@H]1[C@@H]2CC[C@@]2(C)[C@H]1CC[C@]2(C)O`: the outcome was inactive.

Take `O=P(OCCCl)(OCCCl)OCCCl`: the result was inactive.

In the case of `CC1=C(C(=O)Nc2ccccc2)SCCO1`, the result was inactive.

Regarding `O=NN1CCOCC1`, the outcome was inactive.

In the case of `CNC(=S)S`, the result was inactive.

Regarding `CC(C)Nc1ccc(Nc2ccccc2)cc1`, the result was inactive.

Turning to `C[N+](C)(C)C`, the outcome was inactive.

Turning to `CCCCOCC1CO1` (stereo unspecified), the result was inactive.

Consider `CCCCC(C#N)(Cn1cncn1)c1ccc(Cl)cc1` (stereo unspecified), for which the result was inactive.
